Experimental findings from PubChem BioAssay are described below.

Test [1] can be described thus: antimalarial activity against Dd2 strain (AID 2302;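 active means growth inhibition above 50% at the single 2 µM test dose, taken to imply half-maximal potency below 2 µM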;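 further: 0% = DMSO untreated growth and 100% = chloroquine plus artemisinin killed control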). The following applies: P. falciparum Dd2 in RBCs, LDH growth readout, 72 h; at 2 µM; hits give high values.
A short description of test [2]: HepG2 cytotoxicity, primary screen, cytotoxicity control for P. falciparum antimalarial project, cell-based, ATP luminescence (AID 2303;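 active means inhibition above 50%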;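 further: 0% = DMSO wells and 100% = digitonin-killed cells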). The following applies: HepG2 viability, 24-48 h, at 10 µM, hits give high values.
Test [3] deals with L-lactate dehydrogenase (Plasmodium falciparum (isolate CDC / Honduras)) (UniProt Q27743). The experiment in a line: PfLDH activity inhibition – cell lysate, 3D7 strain, counter-screen for P. falciparum growth inhibition project (AID 2304).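 Further: 0% = vehicle and 100% = reference inhibitor.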 The following applies: P. falciparum 3D7 crude extract, LDH APAD/NBT absorbance; at 2 µM; hits give high values.
Test [4] is described as follows: inhibition of 3D7 malaria parasite growth – strain 3D7 (AID 2306).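 Further: 0% = DMSO wells and 100% = chloroquine plus artemisinin control wells.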 The following applies: P. falciparum 3D7 erythrocytic growth, LDH absorbance, 72 h; at 2 µM; hits give high values.
In test [5] the target is Calcium-dependent protein kinase 1 (Plasmodium falciparum (isolate 3D7)) (UniProt P62344). The test is described as follows: PfCDPK1 kinase inhibitors, biochemical, TCAMS library (AID 1159585; cut-off not given, nearly all actives have IC50 up to about 0.98 µM;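 further: inhibitors leave more ATP so luminescence rises with inhibition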). The following applies: recombinant PfCDPK1, Kinase-Glo ATP depletion luminescence.
In test [6] the target is Plasmodium falciparum protein kinase 6 (PK6, PF3D7_1337100) (UniProt Q8IDW1). The experiment in a line: PfPK6 kinase inhibitors, biochemical, TCAMS library (AID 1159586). The following applies: recombinant PfPK6, Kinase-Glo ATP depletion luminescence.
The target of test [7] is Protein kinase 7 (PK7), Plasmodium falciparum 3D7 (PF3D7_0213400) (UniProt Q7YTF7). The experiment in a line: inhibition of Plasmodium PK7 catalytic activity – biochemical, TCAMS antimalarial set, Kinase-Glo luminescence (AID 1159587). The conditions noted are these: recombinant PfPK7, Kinase-Glo ATP depletion luminescence. In general terms: In Kinase-Glo more light means more ATP remaining.

In test [8] the target is Calcium-dependent protein kinase 4 (Plasmodium falciparum (isolate 3D7)) (UniProt Q8IBS5). The test is described as follows: PfCDPK4 kinase inhibitors, biochemical, TCAMS library (AID 1159588; cut-off not given, nearly all actives have IC50 up to about 0.91 µM). The conditions noted are these: recombinant PfCDPK4, Kinase-Glo ATP depletion luminescence.

Each structure is given as a SMILES string. A number with no mark means an inactive call. For some of these results: Entries with a potency or affinity are not part of this list. Active and inactive are the calls of the source. Unless noted, how the calls were made is not given here.

As usually defined, the inhibition is the relative decrease from the control value, in per cent.

Sequence of Calcium-dependent protein kinase 4 (Plasmodium falciparum (isolate 3D7)) (Q8IBS5 whole entry, looked up): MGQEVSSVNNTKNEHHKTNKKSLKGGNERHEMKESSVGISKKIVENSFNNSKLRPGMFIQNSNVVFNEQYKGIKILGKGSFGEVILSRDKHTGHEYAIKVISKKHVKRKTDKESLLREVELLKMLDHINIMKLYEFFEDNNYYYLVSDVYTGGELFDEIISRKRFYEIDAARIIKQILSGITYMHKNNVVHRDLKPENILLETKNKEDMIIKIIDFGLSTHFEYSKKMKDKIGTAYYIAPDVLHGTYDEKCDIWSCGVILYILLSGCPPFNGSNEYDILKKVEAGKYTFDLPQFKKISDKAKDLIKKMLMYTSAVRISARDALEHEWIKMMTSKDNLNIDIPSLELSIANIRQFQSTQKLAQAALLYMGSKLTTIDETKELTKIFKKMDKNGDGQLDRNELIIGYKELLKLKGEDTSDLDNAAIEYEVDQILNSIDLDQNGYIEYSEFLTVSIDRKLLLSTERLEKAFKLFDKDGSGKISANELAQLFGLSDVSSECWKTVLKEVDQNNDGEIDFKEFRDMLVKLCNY
Sequence of Calcium-dependent protein kinase 1 (Plasmodium falciparum (isolate 3D7)) (P62344 whole entry, looked up): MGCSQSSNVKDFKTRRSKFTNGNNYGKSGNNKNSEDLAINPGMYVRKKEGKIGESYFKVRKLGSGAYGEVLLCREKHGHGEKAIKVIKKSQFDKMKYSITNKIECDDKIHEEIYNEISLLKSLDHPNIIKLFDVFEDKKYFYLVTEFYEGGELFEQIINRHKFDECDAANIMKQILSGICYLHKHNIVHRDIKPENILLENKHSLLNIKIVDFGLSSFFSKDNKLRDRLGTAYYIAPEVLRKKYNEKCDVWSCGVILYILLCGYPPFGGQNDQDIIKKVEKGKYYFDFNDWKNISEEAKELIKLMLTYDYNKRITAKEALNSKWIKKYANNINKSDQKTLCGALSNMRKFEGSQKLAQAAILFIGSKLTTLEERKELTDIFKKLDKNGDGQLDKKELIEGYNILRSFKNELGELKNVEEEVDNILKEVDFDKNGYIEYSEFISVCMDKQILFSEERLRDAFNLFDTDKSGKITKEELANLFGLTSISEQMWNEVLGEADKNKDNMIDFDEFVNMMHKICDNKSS
Sequence of Plasmodium falciparum protein kinase 6 (PK6, PF3D7_1337100) (Q8IDW1 1-305): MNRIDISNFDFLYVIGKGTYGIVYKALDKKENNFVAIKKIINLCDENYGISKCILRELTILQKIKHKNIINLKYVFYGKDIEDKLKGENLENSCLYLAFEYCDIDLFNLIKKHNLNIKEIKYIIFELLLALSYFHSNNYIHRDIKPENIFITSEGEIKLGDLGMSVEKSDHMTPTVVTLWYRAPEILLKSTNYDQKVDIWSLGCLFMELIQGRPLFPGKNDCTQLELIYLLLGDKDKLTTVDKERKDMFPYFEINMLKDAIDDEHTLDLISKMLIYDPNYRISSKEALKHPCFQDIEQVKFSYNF
Sequence of L-lactate dehydrogenase (Plasmodium falciparum (isolate CDC / Honduras)) (Q27743 whole entry, looked up): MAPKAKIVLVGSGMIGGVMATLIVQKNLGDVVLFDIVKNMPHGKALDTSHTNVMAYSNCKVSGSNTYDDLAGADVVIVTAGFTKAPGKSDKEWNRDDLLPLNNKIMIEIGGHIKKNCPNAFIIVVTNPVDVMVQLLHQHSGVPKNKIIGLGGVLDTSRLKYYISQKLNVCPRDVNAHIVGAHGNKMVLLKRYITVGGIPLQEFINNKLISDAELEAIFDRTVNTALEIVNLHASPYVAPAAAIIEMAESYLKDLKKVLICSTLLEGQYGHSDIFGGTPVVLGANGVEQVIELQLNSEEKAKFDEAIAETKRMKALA
Sequence of Protein kinase 7 (PK7), Plasmodium falciparum 3D7 (PF3D7_0213400) (Q7YTF7 1-343): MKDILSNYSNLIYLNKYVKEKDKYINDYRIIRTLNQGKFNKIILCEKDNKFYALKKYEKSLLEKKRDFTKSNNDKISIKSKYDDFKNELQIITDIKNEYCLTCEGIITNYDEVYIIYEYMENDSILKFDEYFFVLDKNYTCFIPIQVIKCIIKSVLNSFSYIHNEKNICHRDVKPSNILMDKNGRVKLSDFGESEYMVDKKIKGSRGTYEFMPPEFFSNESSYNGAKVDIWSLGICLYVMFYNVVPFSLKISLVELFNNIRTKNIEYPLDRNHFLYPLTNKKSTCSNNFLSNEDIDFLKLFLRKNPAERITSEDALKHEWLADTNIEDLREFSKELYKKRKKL

Consider `O=C(C=Cc1ccc(Cl)c(Cl)c1)NCCCCCN1CCC(CCCNS(=O)(=O)c2ccc(Br)cc2)CC1`, for which the growth inhibition in test [1] is 25%; in test [4] it was 93% (active). Further, the inhibition was 74% (active) in test [2] and -5% in test [3]. The result in test [5], in test [6], in test [7] and in test [8] was inactive.
As to `CC1CN(c2ccc(NC(=O)c3ccsc3)cc2C(=O)N2CCN(Cc3ccc(C(C)(C)C)cc3)CC2)CC(C)O1` (stereo not given), the figures for the growth inhibition in test [1] and in test [4] were 80% (active) and 90% (active), respectively. The results for the inhibition in test [2] and in test [3] were 12% and 7%, respectively. For the same molecule, the outcome in test [5], in test [6], in test [7] and in test [8] was inactive.
Turning to `COc1ccc(CCON2C(N)=NC(N)=NC2(C)C)cc1OC`, the growth inhibition is 93% (active) in test [1] and 96% (active) in test [4]. The inhibition is 64% (active) in test [2] and 2% in test [3]. Besides, the result in test [5], in test [6], in test [7] and in test [8] was inactive.
Turning to `CCNS(=O)(=O)c1ccc(Oc2ccc([N+](=O)[O-])cc2)cc1`, the growth inhibition was 85% (active) in test [1] and 94% (active) in test [4]. For the same molecule, the inhibition in test [2] and in test [3] was 1% each time. Also, the outcome in test [5], in test [6], in test [7] and in test [8] was inactive.
Regarding `Cc1ccc(C(=O)NC2C(=O)NC2c2ccccc2)c(C)c1` (stereo not given), the growth inhibition is -1% in test [1] and 90% (active) in test [4]. The inhibition in test [2] was 7%; in test [3], -4%. The outcome in test [5], in test [6], in test [7] and in test [8] was inactive.
For the molecule `COc1ccc(C2CCN(C#N)C2)cc1OC1CCCC1` (stereo not given), the growth inhibition in test [1] is 97% (active); in test [4] it was 102% (active). Moreover, the figures for the inhibition in test [2] and in test [3] were 9% and 2%, respectively. Also, the result in test [5], in test [6], in test [7] and in test [8] was inactive.
As for `CO/N=C(\C)c1ccc2c(c1)CCN(CCC1CCC(NC(=O)/C=C/c3ccc(F)cc3)CC1)CC2` (stereo not given), the values for the growth inhibition in test [1] and in test [4] were 15% and 95% (active), respectively. Further, the values for the inhibition in test [2] and in test [3] were 45% and 1%, respectively. The result in test [5], in test [6], in test [7] and in test [8] was inactive.
On to `Cc1ccc(C2=NNC3(S2)C(=O)N(C)c2ccccc23)cc1` (stereo not given), for which the growth inhibition is 12% in test [1] and 82% (active) in test [4]. Further, the inhibition in test [2] is 36%; in test [3], 5%. The result in test [5], in test [6], in test [7] and in test [8] was inactive.
`N=c1ccn(CC(=NO)c2ccc(Cl)c(Cl)c2)cc1`: the growth inhibition was 81% (active) in test [1] and 87% (active) in test [4]. The inhibition is 23% in test [2] and -2% in test [3]. The outcome in test [5], in test [6], in test [7] and in test [8] was inactive.
On to `CC1=C(C(=O)Nc2cc3cn[nH]c3cc2F)C(c2cccc(NS(C)(=O)=O)c2)CC(=O)N1` (stereo not given), for which the growth inhibition was 97% (active) in test [1] and 96% (active) in test [4]. Also, the inhibition in test [2] is -10%; in test [3], -4%. Further, the outcome in test [5], in test [6], in test [7] and in test [8] was inactive.
As to `N=C(N)c1cccc(OCCCOc2cccc(NC(=O)Nc3ccc([N+](=O)[O-])cc3)c2)c1`, the growth inhibition in test [1] is 22%; in test [4] it was 98% (active). In addition, the inhibition is 16% in test [2] and 3% in test [3]. The result in test [5], in test [6], in test [7] and in test [8] was inactive.
For `CN(C)CCCOc1cccc(NC(=O)Nc2ccc(Cl)c(Cl)c2)c1`, the growth inhibition in test [1] is 8%; in test [4], 90% (active). Also, the results for the inhibition in test [2] and in test [3] were 6% and -1%, respectively. The outcome in test [5], in test [6], in test [7] and in test [8] was inactive.
Take `Cc1cc(=O)c(-c2cccc(Oc3ccc(Cl)cc3)c2)c(C)[nH]1`: the growth inhibition in test [1] was 95% (active); in test [4] it was 96% (active). Besides, the inhibition in test [2] is -2%; in test [3], -4%. Also, the result in test [5], in test [6], in test [7] and in test [8] was inactive.
As for `O=S(=O)(Nc1ccc2nccc(N3CCNCC3)c2c1)c1ccc2oc3ccccc3c2c1`, the growth inhibition in test [1] is 2%; in test [4], 101% (active). Moreover, the inhibition was 16% in test [2] and -5% in test [3]. The result in test [5], in test [6], in test [7] and in test [8] was inactive.
On to `CCCN1CCN(Cc2ccc(-c3ccc(-c4nc5ccccc5[nH]4)s3)cc2)CC1`, for which the growth inhibition was 93% (active) in test [1] and 103% (active) in test [4]. For the same molecule, the inhibition is 29% in test [2] and 5% in test [3]. Further, the result in test [5], in test [6], in test [7] and in test [8] was inactive.
As to `CC(C)(C)c1ccc(CNC(=O)/C=C/c2ccc(-c3nc4ccc(C(C)(C)C)cc4[nH]3)cc2)cc1`, the growth inhibition is 66% (active) in test [1] and 100% (active) in test [4]. In addition, the inhibition in test [2] is 35%; in test [3], -2%. Further, the result in test [5], in test [6], in test [7] and in test [8] was inactive.
Take `O=S(=O)(NCCN1CCCC1)c1ccc(-c2cccc(CNCc3ccsc3)c2)s1`: the results for the growth inhibition in test [1] and in test [4] were 43% and 90% (active), respectively. In addition, the inhibition was 42% in test [2] and 0% in test [3]. The result in test [5], in test [6], in test [7] and in test [8] was inactive.
As to `CN1CCCN(Cc2ccc(-c3cccc(NC(=O)c4cccc(F)c4)c3)cc2)CC1`, the growth inhibition in test [1] was 12%; in test [4], 91% (active). The results for the inhibition in test [2] and in test [3] were 28% and -3%, respectively. For the same molecule, the outcome in test [5], in test [6], in test [7] and in test [8] was inactive.
With `COc1ccc2nc3ccccc3c(NCCN3CCN(C)CC3)c2c1`, the values for the growth inhibition in test [1] and in test [4] were 10% and 81% (active), respectively. Besides, the inhibition in test [2] is 11%; in test [3] it was 1%. Also, the result in test [5], in test [6], in test [7] and in test [8] was inactive.
In the case of `CCOc1ccc(N(CC)S(=O)(=O)c2cc(Br)cc3c2N(C(=O)C2CC2)CC3)cc1`, the growth inhibition is 97% (active) in test [1] and 99% (active) in test [4]. In addition, the figures for the inhibition in test [2] and in test [3] were -4% and -5%, respectively. Moreover, the outcome in test [5], in test [6], in test [7] and in test [8] was inactive.
